About 140 (2.4%) of roughly 5,900 compounds were called active. Many of the other results were omitted from the sample, so actives are more common in it than they were. Unmarked numbers belong to inactive results. Cut-off read from the data, not from the text of the source: active = binding response below about 16% or above about 210%; inactive = in between.

The experiment deals with Mitogen-activated protein kinase kinase kinase 2 (Homo sapiens) (UniProt Q9Y2U5). The experiment can be described thus: modulators of MEK5 binding to wildtype MEKK2, confirmation, biochemical, single concentration, multiplex bead flow cytometry (AID 1892). Particulars: Alexa488-MEK5 binding to MEKK2 WT, at 10 µM, actives lie on both sides. (In general: In flow cytometry, cells or beads pass a laser one at a time.)
Turning to `Cc1ccccc1C(=O)NNC(=O)CN1C(=O)c2ccccc2C1=O`, the binding response (% of control) is 92%.

`COc1cccc(/C(C)=N/Nc2ncc(Cl)cc2Cl)c1`: the binding response (% of control) is 100%.

As for `O=c1c2ccccc2c(-c2ccccc2)nn1Cc1ccccc1`, the binding response (% of control) was 100%.

Regarding `Cc1ccc2c(C)c(C(=O)N3CCN(c4ccncc4)CC3)oc2c1C`, the binding response (% of control) was 161%.

For the molecule `CN(C)c1ccc(/C=C2\NC(=S)N(Cc3ccccc3)C2=O)cc1`, the binding response (% of control) is 86%.

Turning to `O=C1NCC(=O)N(Cc2ccccc2)/C1=C/c1ccccc1`, the binding response (% of control) was 75%.

Consider `COc1ccc(N2CCN(Cc3nnc(-c4ccccc4)o3)CC2)cc1`, for which the binding response (% of control) is 94%.

Consider `Cc1ccccc1CCN(CC(=O)NC1CCCCC1)C(=O)c1csnn1`, for which the binding response (% of control) was 96%.

Consider `COc1ccc(C2CC(c3cccs3)=NN2c2nc(C)c(C(C)=O)s2)cc1OC` (centres undefined), for which the binding response (% of control) was 82%.

For `C[C@H]1CCC(=O)N([C@H](CSc2ccccc2)Cc2ccccc2)CC1`, the binding response (% of control) is 111%.

Take `O=C(OCc1cc(Cl)ccc1OC(F)F)c1cccnc1`: the binding response (% of control) was 95%.

For the molecule `Cc1ccc(NC(=S)N(CCCN2CCCC2)Cc2cccn2Cc2ccc(Cl)cc2)cc1`, the binding response (% of control) was 160%.

As for `CC1(C)Cc2cccc(OCC(=O)N3CCN(c4ccc([N+](=O)[O-])cc4)CC3)c2O1`, the binding response (% of control) is 99%.

For the molecule `Cc1ccc(N(CCC(=O)O)S(=O)(=O)c2cccc(C(F)(F)F)c2)cc1`, the binding response (% of control) was 102%.

On to `O=C(Nc1cccnc1)c1cc(Cl)ccc1Cl`, for which the binding response (% of control) is 109%.

With `Cc1no[n+]([O-])c1COc1ccccc1/C=C1\NC(=S)NC1=O`, the binding response (% of control) is 99%.

For `O=C(O)/C=C\C(=O)Nc1ccc(OCc2ccccc2)cc1`, the binding response (% of control) is 102%.

For `O=C(c1ccc(Br)o1)N(c1ccccn1)C1CCCCC1`, the binding response (% of control) is 101%.

With `CCOc1ccc(S(=O)(=O)N(CC(=O)O)c2ccccc2)cc1`, the binding response (% of control) is 103%.

On to `O=C(NCc1ccccc1Cl)NC(=O)c1csc([N+](=O)[O-])c1`, for which the binding response (% of control) is 104%.

Turning to `CN(c1ccccc1)c1ccc(/C=c2\s/c(=C(/C#N)C(=O)C(C)(C)C)n(Cc3ccco3)c2=O)cc1`, the binding response (% of control) was 73%.

As for `Cc1nn(-c2ccccc2)c(NC(=O)c2cccs2)c(-c2ccc(Cl)cc2)c1=O`, the binding response (% of control) is 101%.

For the molecule `Cn1c(=NC(=O)CSCC(=O)N2CCCCC2)sc2ccccc21`, the binding response (% of control) was 103%.

With `CN(C)CCCN(C(=O)c1ccc(S(=O)(=O)N2CCCc3ccccc32)cc1)c1nc2ccc(F)cc2s1`, the binding response (% of control) is 198%.

With `Cc1cc(Cl)ccc1OCc1nc(-c2ccncc2)no1`, the binding response (% of control) was 80%.

Regarding `CCn1cc(CN2CCC(C(=O)Nc3cccc(-c4cccc(Cl)c4)c3)CC2)cn1`, the binding response (% of control) was 182%.

With `CCOc1nnc(C)c2c(C)n(-c3cccc(Cl)c3)nc12`, the binding response (% of control) was 86%.

In the case of `Cn1c(C(=O)NCCCN2CCCCC2)cc2sccc21`, the binding response (% of control) is 119%.

For `O=C(NCCN1CCOCC1)[C@H](Cc1ccccc1)N1C(=O)c2ccccc2C1=O`, the binding response (% of control) was 103%.

Regarding `c1ccc(Nc2nc(N3CCOCC3)c3ccccc3n2)cc1`, the binding response (% of control) is 124%.

Take `COc1ccccc1OCCNCC(O)COc1cccc2[nH]c3ccccc3c12` (centres undefined): the binding response (% of control) is 159%.

With `O=C(Nc1ccc2ccccc2c1)Nc1ccc2snnc2c1`, the binding response (% of control) is 155%.

In the case of `Cn1c(=NC(=O)CSCC(=O)N2CCOCC2)sc2ccccc21`, the binding response (% of control) is 90%.

As to `C=CCN(CC=C)S(=O)(=O)c1ccc(C(=O)Nc2sc3c(c2C(N)=O)CCCCC3)cc1`, the binding response (% of control) is 99%.

For the molecule `c1ccc(CN2CCC(N=C3NN=C(c4ccc5c(c4)OCCO5)CS3)CC2)cc1`, the binding response (% of control) is 164%.

As to `CCN(CC)C(=O)CC(c1ccc2c(c1)OCO2)c1c(OC)cc(OC)c2c(-c3ccccc3)cc(=O)oc12` (centres undefined), the binding response (% of control) is 99%.

For the molecule `CCOC(=O)C(NS(=O)(=O)c1ccc(C)cc1)(C(F)(F)F)P(=O)(OCC(C)C)OCC(C)C` (centres undefined), the binding response (% of control) is 90%.

In the case of `CCC(=C/c1sc2ccc3ccccc3c2[n+]1C)/C=C1\Sc2ccc3ccccc3c2N1C`, the binding response (% of control) was 13% [inhibitor] (active).

With `COC(=O)c1c(NC(=O)COC(=O)[C@@H](NS(=O)(=O)c2ccccc2)C(C)C)sc2c1CCC2`, the binding response (% of control) was 96%.

Turning to `Cc1cccc(/C=N/NC(=O)CNc2cccc3ccccc23)n1`, the binding response (% of control) is 103%.

`COc1ccc(S(=O)(=O)N2CN(CCc3ccc(OC)c(OC)c3)c3nc4ccccc4nc32)cc1`: the binding response (% of control) is 96%.

In the case of `CC(C)CC(=O)N1CCN(Cc2ccccc2Br)CC1`, the binding response (% of control) was 105%.

Consider `Cc1cnc(NC(=O)Cn2cnc3c2c(=O)n(C)c(=O)n3C)s1`, for which the binding response (% of control) was 96%.

As for `COc1ccccc1CC(=O)Nc1ccc([N+](=O)[O-])cc1OC`, the binding response (% of control) is 100%.

As to `N/C(=N\OS(=O)(=O)c1cccc([N+](=O)[O-])c1)c1ccncc1`, the binding response (% of control) was 103%.

With `CNC(C)C#Cc1ccc2sc3cc(OC)c(OC)cc3c(=O)c2c1` (centres undefined), the binding response (% of control) was 128%.

Take `Cc1cccc(CN2CCC(CNC(=O)Nc3ccc(F)c(Cl)c3)CC2)c1`: the binding response (% of control) is 126%.

In the case of `CC(C)CC(=O)NC(=S)Nc1cc(C(=O)O)ccc1Cl`, the binding response (% of control) is 102%.

On to `COc1ccc(C(=O)C[n+]2ccc(C)cc2)cc1`, for which the binding response (% of control) is 104%.

As to `Cc1ccccc1-c1ccc(Nc2ccc(C(=O)N3CCOCC3)cc2)nn1`, the binding response (% of control) was 103%.

On to `c1ccc2c(c1)C(=NC1CCCCC1)NC2=NC1CCCCC1`, for which the binding response (% of control) is 125%.

Take `CC(C)(C)NC(=O)c1cccc(NC(=O)Cc2ccc(Br)cc2)c1`: the binding response (% of control) was 100%.

For `COc1ccc(SC[C@H](Cc2ccccc2)N2CCN(CCc3ccccc3)CCC2=O)cc1`, the binding response (% of control) is 129%.

For `O=C(CN1CCN(C(=O)c2ccco2)CC1)Nc1ccc(Cl)c(C(F)(F)F)c1`, the binding response (% of control) is 112%.

Regarding `COC(=O)C1=NN(c2ccccc2)C2C(=O)N(c3ccccc3OC)C(=O)C12` (centres undefined), the binding response (% of control) is 97%.

On to `COC(=O)c1cc(NC(=O)c2cc(C(C)(C)C)nn2Cc2cccc(C)c2)ccc1N1CCOCC1`, for which the binding response (% of control) is 102%.

As to `Cc1ccc(S(=O)(=O)/N=S(\C)C(C)C)cc1` (centres undefined), the binding response (% of control) is 101%.

Take `CC(C)CC(=O)NC(=S)NCc1ccccc1`: the binding response (% of control) was 98%.

For the molecule `O=C(CSc1ccc(-c2ccc(F)cc2)nn1)Nc1ccc2c(c1)OCCO2`, the binding response (% of control) is 105%.
